Source: PubChem BioAssay AID1486 (The Scripps Research Institute Molecular Screening Center, 2009)
Out of some 220,000 compounds screened, about 2,400 (1.1%) were called active. This is one part of a sample in which actives are shown more often than they occur.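 The calls were made as follows: active = inhibition above a per-campaign cutoff, the mean inhibition of all tested compounds plus 3 SD (cut at about 27% in these data); inactive = the rest.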

experiment: parental Ba/F3 cell viability inhibition, counter-screen for JAK2V617F inhibitor project, murine pro-B, CellTiter-Glo luminescence (AID 1486); conditions: CellTiter-Glo ATP luminescence, at 5.6 µM, hits give high values;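 also: 0% = DMSO wells and 100% = JAK Inhibitor I control wells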

Structure (SMILES)	inhibition
CC(=O)NC(=S)Nc1ccc(NC(=S)NC(=O)c2ccc([N+](=O)[O-])cc2)cc1	-2.36% (inactive)
O=C(Nc1ccc2c(c1)OCCO2)c1cnccn1	4.31% (inactive)
Cc1cc(OCCCC(=O)NCCN2C(=O)S/C(=C\c3cccnc3)C2=O)ccc1Cl	6.03% (inactive)
COC(=O)c1cc(NC(=O)c2ccco2)ccc1N1CCOCC1	1.48% (inactive)
Cc1ccc(/C=N/NC(=S)Nc2cccc(S(=O)(=O)N(C)C)c2)o1	2.16% (inactive)
NS(=O)(=O)c1ccc(NC(=S)NC(=O)c2cccc(Br)c2)cc1	7.4% (inactive)
O=C(Nc1ccc(CSc2ccccc2)cc1)c1ccc(CN2CCOCC2)cc1	6.68% (inactive)
N#CC1=C(N)Oc2[nH]c(=S)[nH]c(=O)c2C12C(=O)Nc1ccccc12 (configuration not stated)	1.28% (inactive)
COc1ccc2[nH]c(C(=O)Nc3ccccc3Cl)cc2c1	-2.76% (inactive)
Cc1noc(C)c1C(=O)OCC(=O)/C=C1\N(C)c2ccccc2C1(C)C	4.98% (inactive)
CC(C)NC(=S)N1CCN(C(c2ccccc2)c2ccccc2)CC1	5.27% (inactive)
Cc1ccc(/C=N/NC(=S)NC2CCCCC2)o1	-7.43% (inactive)
COc1ccccc1-c1c(C#N)c(N)nc2c1CCC2	0.32% (inactive)
Cc1ccccc1OCC(=O)Nc1nc(C)c(C(=O)N(C)C)s1	7.55% (inactive)
Cc1ccccc1-c1nc(C#N)c(NCc2ccco2)o1	11.3% (inactive)
CC(C)CC(=O)N1CCC(O)(CS(=O)(=O)Cc2ccccc2)CC1	50.5% (active)
COc1ccccc1C1C2=C(COC2=O)Nc2cc3c(cc21)OCO3 (configuration not stated)	80.4% (active)
CC(NC(=O)c1cccc2ccccc12)c1ccc2c(c1)CCCC2 (configuration not stated)	46.5% (active)
CN1/C(=C\C=C2\N=C(c3ccc(F)cc3)OC2=O)C(C)(C)c2ccccc21	30.4% (active)
Cc1ccc(CC(=O)Nc2cccc(C#N)c2)cc1	6.45% (inactive)
Cn1c(=O)c2c(nc(NCCc3ccccc3)n2Cc2ccccc2)n(C)c1=O	6.77% (inactive)
O=C(O)CC1=C(Nc2ccccc2)C(=O)N(c2ccccc2)C1c1ccc(Cl)cc1 (configuration not stated)	1.11% (inactive)
Cc1cc(/C=N/Nc2ccc([N+](=O)[O-])cn2)c(C)n1-c1cccc(C(=O)O)c1	-1.49% (inactive)
Cc1cc(Oc2ccccc2)nc(N2CCOCC2)n1	2.47% (inactive)
CC(C)(C)c1ccc(Oc2ccc(N)cc2)cc1	36.8% (active)

Structure (SMILES)	inhibition
Cc1csc(CN(C)C(=O)CC2C(=O)NCCN2CC(C)(C)C)n1 (configuration not stated)	9.22% (inactive)
COn1c(=O)c(=O)n(OC)c2ccccc21	3.35% (inactive)
Cc1ccc(C(=O)N/N=C\c2cc(Br)c(Br)o2)cn1	1.1% (inactive)
COC(=O)[C@H](Cc1ccccc1)NC(=O)[C@@H]1C[C@H]1[C@@H](NC(=O)OCc1ccccc1)c1ccccc1	1.6% (inactive)
Cc1ccc(OCC(=O)Nc2ccc(S(=O)(=O)Nc3ccccn3)cc2)cc1	0.56% (inactive)
CC1CCN(c2c(NCc3ccc(C(=O)NCc4ccccc4)cc3)c(=O)c2=O)CC1	-0.24% (inactive)
COC(=O)C1NN=C(C(=O)c2ccc(Br)cc2)C1c1cccc(Br)c1 (configuration not stated)	5.65% (inactive)
O=C(NC(Nc1nc2ccc([N+](=O)[O-])cc2s1)(C(F)(F)F)C(F)(F)F)c1ccccc1	53.4% (active)
S=c1[nH]nc(-c2ccccc2)n1/N=C/c1c[nH]c2ccccc12	0.81% (inactive)
CC(C)(C)C(=O)OCc1nc(-c2ccc(O)c(O)c2)cs1	55.4% (active)
Cc1cc(C)c2nc(-c3cccnc3)cc(C(=O)Nc3ccc(S(=O)(=O)Nc4onc(C)c4C)cc3)c2c1	8.53% (inactive)
COc1cc2c(cc1OC)CN(C(=O)c1cc(=O)c3ccccc3o1)CC2	24.8% (inactive)
CCCc1nnc(SCC(=O)N2C(C)CCCC2C)n1CC (configuration not stated)	2.43% (inactive)
Cc1ccnc(NC(=O)c2ccc(NC(=O)c3ccco3)cc2)c1	-0.11% (inactive)
O=C(/C=C/c1ccc(OCc2c(F)cccc2Cl)cc1)N1CCOCC1	67.9% (active)
CC(=O)N/C(=C/c1ccc(OC(F)F)cc1)C(=O)O	6.54% (inactive)
COc1cccc(-n2c(SCC(=O)c3c[nH]c4ccccc34)nc3ccccc3c2=O)c1	3.88% (inactive)
Cc1ccc(C)c2[nH]c(=O)c(CCNC(=O)c3cccs3)cc12	6.4% (inactive)
CCN(CC)CCCN=Cc1c(O)n(-c2ccc(C)cc2)c(=O)c2ccccc12	1.41% (inactive)
CCCN(CCC)CC(O)COc1ccccc1C(=O)Nc1ccccc1 (configuration not stated)	1.95% (inactive)
CCN(CC)CCNCc1ccc(OCc2ccc(Cl)nc2)c(OC)c1	2.52% (inactive)
O=c1cc(-c2ccccc2)[nH]c2cc(F)ccc12	72.4% (active)
CCCCCc1ccc(-c2ccc(OCC)cc2)nc1	3.47% (inactive)
O=C(Nn1c(SCc2ccc([N+](=O)[O-])cc2)nc2ccccc2c1=O)c1ccc(F)cc1	-1.55% (inactive)
CC(O)C(NS(=O)(=O)c1ccc(Cl)cc1)C(=O)OCc1cc([N+](=O)[O-])cc2c1OCOC2 (configuration not stated)	4.65% (inactive)

Structure (SMILES)	inhibition
Cc1cc(N2CCOCC2)nc2ccc(NC(=S)N3CCN(Cc4ccccc4)CC3)cc12	5.21% (inactive)
O=c1c2ccccc2nc2n1C(CSc1ccc(F)cc1)CN2 (configuration not stated)	3.79% (inactive)
COc1ccc(Nc2cc(Cl)ccc2C(=O)O)cn1	-9.44% (inactive)
Oc1ccc2ccccc2c1N=Nc1nccs1	101% (active)
CC1CCCN(S(=O)(=O)c2ccc(C(=O)Nc3nnc(-c4ccncc4)o3)cc2)C1 (configuration not stated)	6.63% (inactive)
c1cnn(-c2cc(N3CCOCC3)ncn2)c1	5.98% (inactive)
CC1=NOC(=O)/C1=C\c1ccccc1	-2.02% (inactive)
O=C1N/C(=C/c2cccn2-c2ccccc2)C(=O)N1c1cccc(Cl)c1	52.5% (active)
O=C(/C=C/Sc1ncn[nH]1)c1ccc(Cl)cc1	59.2% (active)
COc1ccc(C(=O)Nc2ccc(F)cc2F)cc1	-0.96% (inactive)
O=C(CSc1nnc(-c2cccs2)n1-c1ccccc1)NCc1ccco1	1.12% (inactive)
CCCCNS(=O)(=O)c1ccc(S(=O)(=O)n2cnc3ccccc32)cc1	1.68% (inactive)
CC1(C)CC(CNCCC(c2ccc(F)cc2)c2ccco2)CCO1 (configuration not stated)	4.73% (inactive)
C=CCOCCN(C)C1=NS(=O)(=O)c2ccccc21	3.69% (inactive)
Cc1nnc(N/N=C/c2ccccn2)[nH]c1=O	1.19% (inactive)
O=C(CSc1ccc(C(F)(F)F)cc1[N+](=O)[O-])NCCOc1ccccc1	3.21% (inactive)
CS(=O)(=O)N1CCN(C(=O)Cc2ccccc2)CC1	-0.7% (inactive)
CCOC(=O)C1CN(S(=O)(=O)c2ccc(F)cc2)C1	0.24% (inactive)
COc1ccc(OCC(=O)NNC(=O)c2cccc(C)c2)cc1	1.18% (inactive)
COc1cc(OC)cc(C(=O)N[C@H](C(=O)Nc2nc3ccccc3[nH]2)C(C)C)c1	16.4% (inactive)
COc1ccc(Nc2cc(C)nc(-n3nc(C)cc3C)n2)cc1	78% (active)
COc1ccccc1NC1=NC2(CCCC2)N=C(N)N1	10.5% (inactive)
COc1cc(Cl)c(C)cc1NC(=O)[C@@H]1CCCN1C(=O)c1cccs1	6.13% (inactive)
CCOc1ccccc1Oc1cn[nH]c1-c1ccc(OC)cc1O	94.7% (active)
COC(=O)CNC(=O)c1ccccc1F	3.61% (inactive)

Structure (SMILES)	inhibition
O=C(COC(=O)c1cc(=O)[nH]c2ccccc12)Nc1nc(-c2cccc(Br)c2)cs1	3.32% (inactive)
CC(C)(C)SCCNC(=O)c1cccc([N+](=O)[O-])c1	5.58% (inactive)
COc1ccc(C2CC(=O)Nc3cc(C)c(C)cc32)c(OC)c1OC (configuration not stated)	3.54% (inactive)
COc1ccc2nc(/N=C(\N)NC(=O)Nc3ccccc3)nc(C)c2c1	31.6% (active)
COC(=O)CCNC(=O)c1ccc2[nH]c(C)c(C)c2c1	3.29% (inactive)
O=C(CSc1nc2cc3c(cc2c(=O)n1CCC1=CCCCC1)OCO3)NCc1ccco1	33.2% (active)
CCOC(=O)c1c(-c2ccc(C)cc2)csc1/N=C(\C)C1=C(O)c2ccccc2C1=O	-0.41% (inactive)
CCOC(=O)C1CCN(c2ncnc3c2oc2ccc(Br)cc23)CC1	6.89% (inactive)
CCNC(=O)c1sccc1-n1cccc1	2.59% (inactive)
CCCCCc1ccc(-c2ccc(C(=O)O)cc2)nc1	6.06% (inactive)
O=S(=O)(c1ccc(-c2ccccc2)cc1)N1CCCC1	7.94% (inactive)
CN(C)C(=O)c1cccn(Cc2cccc(C(F)(F)F)c2)c1=O	1.53% (inactive)
CCOC(=O)c1[nH]c2c(c1-c1ccccc1)C(=O)CC(c1ccc(Cl)cc1)C2 (configuration not stated)	8.29% (inactive)
CC1CCCCN1S(=O)(=O)c1ccc(S(=O)(=O)N(CC(=O)Nc2ccccc2)Cc2cccs2)cc1 (configuration not stated)	1.87% (inactive)
COC(=O)C(C)NC(=O)COc1ccc2ccccc2c1 (configuration not stated)	1.41% (inactive)
O=[N+]([O-])c1cccc(Nc2c3ccccc3nc3ccccc23)c1	2.06% (inactive)
COc1ccc2nc(Nc3nc4ccc(NC(C)=O)cc4s3)sc2c1	1.76% (inactive)
c1ccc(-n2ncc3c2ncn2c(C4CCCCC4)nnc32)cc1	97.5% (active)
C/C(=N/Nc1nc(-c2ccccc2)c(CC(=O)O)s1)c1ccccc1	2.81% (inactive)
CC1CCCCN1S(=O)(=O)c1ccc(C(=O)Nc2nnc(-c3cccs3)o2)cc1 (configuration not stated)	34.1% (active)
COc1cc(/C=N\Nc2ccc([N+](=O)[O-])cn2)ccc1OCC(=O)O	10.2% (inactive)
Cc1c(CCO)c(=O)n(-c2ccccc2)n1S(=O)(=O)c1ccc(F)cc1	41% (active)
